# Screens as filed in PubChem BioAssay.
# MARV entry inh: qHTS for inhibitors of binding or entry into cells for Marburg Virus | Marburg virus pseudotyped entry inhibition, cell reporter | Potency, µM (titrated, usually from 37.8 µM), actives largely listed as inhibitors | 300,000 tested, 1.8% active; calls by dose curve; tested in HEK293 cells
# VACV mCherry inh: qHTS for Stage-Specific Inhibitors of Vaccinia Orthopoxvirus: mCherry Reporter Primary qHTS | Vaccinia virus mCherry reporter infection, fluorescence | Potency, µM (top dose mostly 36.5 µM), hits mostly inhibitors | 310,000 tested, 0.63% active | AID 720579, 2013; calls by dose curve; tested in A549 cells; note: nearly all actives have a fitted effect of over 35% in size
# Lassa entry inh: qHTS for Inhibitors of binding or entry into cells for Lassa Virus; Lassa virus pseudotype entry inhibition, cell reporter; Potency, µM (series often up to 37.9 µM), usual class: inhibitors; 300,000 tested, 1.2% active; calls by dose curve; tested in HEK293 cells; note: nearly all actives have a fitted effect of over 50% in size
# VACV Venus inh: qHTS for Stage-Specific Inhibitors of Vaccinia Orthopoxvirus: Venus Reporter Primary qHTS; Vaccinia virus Venus reporter expression, fluorescence; Potency, µM (series often up to 36.5 µM), usual class: inhibitors; 330,000 tested, 0.46% active; calls by dose curve; tested in A549 cells; note: nearly all actives have a fitted effect of over 30% in size
# HCMV inh: qHTS Assay for inhibitors of the human cytomegalovirus (HCMV); HFF cells, HCMV-luciferase reporter, 72 h; active compounds read low; activity change, negative = inhibition, % at 57.5 µM; 410,000 tested, 4.5% active; AID 1259415, 2018; in the data active = activity change below about -60%; inconclusive = no clear call, values can overlap the other calls; inactive = above about -39%
#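 Human foreskin fibroblasts infected with luciferase-reporter HCMV at MOI 1 PFU/cell, compounds at two doses. Luciferase measured 72 h post infection; normalized to buffer-only basal and Salinomycin (10uM) controls.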
# FMDV inh: High Throughput Screening for Foot and Mouth Disease Virus Antivirals. FMDV antiviral cell-based qHTS. Potency, µM (top dose mostly 57.9 µM), usual class: inhibitors. 410,000 tested, 1.2% active. AID 1159524, 2015; calls by dose curve; tested in HEK293T cells; note: read-out not given here; nearly all actives have a fitted effect of over 45% in size
# Hits are given with their value; i = inactive; ? = inconclusive; nt = no result given; + = active, no number; ! = a repeat was not active; [ ] = dose if it differs, or a comment. In the library only some 6.5% were active in any assay of this set; here they are far more common.
SMILES,MARV entry inh,VACV mCherry inh,Lassa entry inh,VACV Venus inh,HCMV inh,FMDV inh
COc1ccccc1Nc1nn2c(=O)c3ccc(C(=O)NC4CCCCC4)cc3nc2s1,nt,i,i,i,i,?
COc1ccc(C(=O)c2c(C(F)(F)F)oc3c2C(=O)c2ccccc2C3=O)cc1,3.2µM,nt,?,4µM,nt,?
Cn1cc(C(=O)Cc2ccccc2)c2ccccc21,i,i,i,i,-67.1,i
COc1ccc(CCNC(=O)C2CCCN(c3nc(C)cc(C)n3)C2)cc1 (configuration not stated),i,i,i,i,i,?
Cc1ccc(C)c(N2CCN(C(=O)CCS(=O)(=O)c3ccc4c(c3)NC(=O)C(C)S4)CC2)c1 (configuration not stated),nt,nt,nt,nt,+,16µM
S=C1Nc2ccccc2CS1,nt,i,nt,i,i,i
CCC1=Nc2cc(C(=O)NC3CCC(C)CC3)ccc2Sc2ccc(C)cc21 (configuration not stated),?,?,?,?,-81.8,i
O=C(NNc1ccnc2cc(Cl)ccc12)C1CCCCC1,?,i,i,i,-81.8,?
COc1cccc(-c2nnc(SCC3CNC(=O)O3)n2-c2ccc(Cl)cc2)c1 (configuration not stated),i,i,i,i,-100.6,i
COCC1=NC2C(=O)N(C)C(=O)N(CC(C)C)C2=N1 (configuration not stated),i,nt,nt,nt,nt,nt
CCc1ccccc1N1CC(c2nc3ccccc3n2CCC2CCCCC2)CC1=O (configuration not stated),?,i,?,?,-107.7,?
Oc1c(C(c2ccc(Cl)cc2)N2CCC3(CC2)OCCO3)sc2nc(-c3ccco3)nn12 (configuration not stated),nt,i,i,i,i,i
COCCN(CC(=O)NC1CCCCC1)C(=O)/C=C/C(=O)c1ccc(OC)cc1O,11µM,i,13µM,i,-112,3.2µM
COc1ccccc1NC(=O)CN1C(=O)C2(SCC(=O)N2c2ccc(F)c(F)c2)c2ccccc21 (configuration not stated),nt,i,i,i,i,i
Cc1ccc(S(=O)(=O)N2CCc3ccccc3C2)cc1,nt,nt,nt,nt,i,i
Cc1ccc(-n2nc(C(=O)N(C)c3ccccc3Cl)c3c4ccccc4n(C)c3c2=O)cc1,i,i,i,i,i,i
COc1cc(/C=N/NC(=O)CCOc2ccccc2C)cc(Br)c1O,i,i,i,i,i,i
CCN(CC)c1ccc2nc3ccc(N)cc3[n+](-c3ccccc3)c2c1,?,i,8.91µM,i,nt,?
Cn1c(SCC(=O)N2CCOCC2)ncc(C(=O)Nc2ccc(F)cc2)c1=O,nt,i,i,i,i,i
Cc1c(C)n(C(=O)CN2CCN(c3ccccn3)CC2)c2ccccc12,?,nt,i,i,i,32µM
COc1ccc2cc(C(C)C(=O)OC(C)C)ccc2c1 (configuration not stated),nt,i,nt,i,i,i
COc1ccc([C@]23Cc4cc(C#N)ccc4C(O2)c2c(cc(-c4ccccc4)oc2=O)O3)cc1,i,nt,nt,nt,nt,nt
CCOC(=O)/C(=C\C=C1/Sc2ccccc2N1CC)C(C)=O,?,?,2.8µM,i,-64,i
C[C@H](CO)N1C[C@H](C)[C@H](CN(C)S(C)(=O)=O)OCc2ccccc2-c2c(n(C)c3ccccc23)C1=O,nt,i,nt,i,i,i
O=C1/C(=C/C=C/c2ccccc2)Oc2c1ccc(O)c2CN1CCN(CCO)CC1,nt,nt,nt,nt,i,i
SMILES,MARV entry inh,VACV mCherry inh,Lassa entry inh,VACV Venus inh,HCMV inh,FMDV inh
COc1ccc(C(=O)c2c3ccccc3[n+]([O-])n2CCCN)cc1,nt,i,nt,i,-96!,i
CC(NC(=O)CCc1nnc(-c2ccc(-c3ccccc3)cc2)o1)c1nc2ccccc2[nH]1 (configuration not stated),?,i,?,i,-68,?
Cc1ccc2nc(C)cc(C(=O)OCC(=O)Nc3cccnc3Cl)c2c1,i,i,i,i,-76,i
CCCOc1ccc(C(=O)Nc2ccc(Cl)c(-c3nc4ncccc4o3)c2)cc1,nt,i,i,i,?,i
CCN(Cc1ccccc1)Cc1c(O)ccc2oc(C)c(C(=O)Nc3ccccc3C)c12,?,i,?,i,?,i
CC(C)NC(=S)N/N=C/c1ccc(N2CCOCC2)cc1,nt,nt,nt,nt,i,i
Cc1ccc(-c2cc(C(=O)N(C)Cc3cnn(C)c3C)c3cc(Br)ccc3n2)cc1,8.91µM,i,?,i,i,i
CCN(CC)C(=O)c1sc2c(c1C)c(=O)n(-c1ccc(Cl)c(Cl)c1)c(=O)n2Cc1cc(=O)n2ccccc2n1,nt,i,?,i,i,i
CCc1nc(CN2CCOc3ccc(C(O)C4CCCCC4)cc3C2)c(C)[nH]1 (configuration not stated),nt,i,nt,i,nt,i
O=C1/C(=C/c2ccccc2)CCc2ccc(Cl)nc21,?,i,?,i,-63,35µM
CC(C)N(C(=O)N1CCN(c2ccnc3cc(Cl)ccc23)CC1)C(C)C,?,i,11.2µM,i,-89.8,?
Cc1cccc(CNC(=O)c2ccc3c(c2)N(C)C(=O)C2CCCCN32)c1 (configuration not stated),nt,i,?,i,i,i
Cc1ccc(F)c(NC(=O)/C(C#N)=C(\O)c2ccc(C(C)(C)C)cc2)c1,nt,nt,nt,nt,-63,i
CCN1CCN(S(=O)(=O)c2ccc(Cl)c(C(=O)Nc3ccccc3N3CCCCC3)c2)CC1,11µM,i,?,i,i,i
Cc1coc2c1C(=O)C(=O)c1c-2ccc2c1CCCC2(C)C,nt,10µM!,nt,11.2µM!,?,i
COc1ccccc1N1CCN(c2nc(C)nc3c2oc2ccccc23)CC1,?,nt,?,nt,-82,28µM
CC[C@]12c3[nH]c4cc(-c5ccco5)ccc4c3CCN1C(=O)[C@@H](CC(=O)NCc1ccco1)C[C@@H]2C(=O)N1CCN(C(=O)c2ccco2)CC1,nt,i,nt,?,i,i
Cc1nc(C)c(C(=O)NCc2nc(-c3cccc(NC(=O)c4ccccn4)c3)oc2C)s1,nt,?,nt,i,nt,i
Cc1cc(N/N=C/c2ccccc2)nc(NCc2ccccc2)n1,?,10µM,?,?,i,i
Cc1cccc(CC(C)NC(=O)CCc2nnc(-c3ccccc3)o2)n1 (configuration not stated),nt,nt,nt,nt,i,i
O=C1O[C@H](Nc2ccc(Br)cn2)c2ccccc21,i,nt,nt,nt,nt,nt
CCC(C)[C@H]1CNC(=S)N1CCc1cccc2ccccc12 (some centres not stated),nt,?,nt,i,i,i
COc1ccccc1N1CCN(C(=O)C(C)N(c2ccc(C)c(C)c2)S(C)(=O)=O)CC1 (configuration not stated),i,nt,i,i,i,35µM
CCc1ccc(Nc2n[n+](-c3ccccc3)c(-c3c(Cl)cccc3Cl)s2)cc1,nt,?,nt,8.9µM,-98,28µM
CC(=O)Nc1cccc(-c2cc3c(c4c2ccn4C)C2CCC3C2)c1 (configuration not stated),nt,nt,i,nt,nt,nt
O=C(c1ccc(OC2CCN(CCc3ccccc3)CC2)cc1)N1CCCC(CCCO)C1 (configuration not stated),nt,nt,nt,nt,i,i
CCN(CC)C(C)CN1c2ccccc2Sc2ccccc21 (configuration not stated),?,i,i,?,nt,28µM
